Compound activity deposited in PubChem BioAssay by several laboratories.
Sampled rows, rich in hits. Any-hit rate of the full collection: about 2.5%.
HSF1 inh: HSF1 inhibition | hit rate 0.77% among 300,000 | NIH3T3-HGL HSE-luciferase, MG132-induced, luminescence 8 h; hits give low values | activity change, negative = inhibition, % at 7.5 µM (by protocol);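 active means more than half of replicate wells show activity change below -50%, luminescence cut by over half; inconclusive means some wells, but at most half, below -50%; inactive means no replicate well below -50%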;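 further: luciferase reports HSF-1 transcriptional activity via heat shock element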
NPR1 activator: GC-A (human) enzyme activation; P16066; HEK293 GC-A cells, cGMP TR-FRET, EC30 ANP; 0% at EC30 ANP, 100% saturating ANP; activation, % at 10 µM; hit rate 0.14% among 370,000; AID 1671463; in the data active means activation above about 40%
aDG glyco act: increases alpha dystroglycan glycosylation; Pro5-aDG cells, alpha-DG glycosylation AlphaScreen (IIH6); 0% Pro5, 100% B10-LARGE cell signal; activation, % at 10 µM; AID 624168; hit rate 0.22% among 360,000;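 active means activation of at least 8% versus controls, or a plate z-score of at least 8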;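 further: Pro5 are CHO cells carrying HIG-tagged alpha-DG that lacks glycosylation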
HSF-1 act: increases HSF-1 driven luciferase reporter signal; NIH3T3-HGL HSF-1 luciferase reporter, MG132, 8 h; 100% = twice DMSO control signal; activation, % at 9 µM; hit rate 1.7% among 300,000;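 active means mean replicate activation of at least 50% with a set share of replicates each reaching 50%; inconclusive means only one of those two conditions met; inactive means mean below 50% and too few replicates reaching it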
Dyrk1A ADPGlo: blocks rat Dyrk1A kinase activity; inhibition, % at 12.5 µM; ADP-Glo luminescence, NFATc1 peptide; hit rate 0.43% among 310,000; Q63470; in the data active means inhibition above about 50%
NPR2 activator: GC-B (human) receptor activation; P20594; HEK293-GC-B cells, CNP EC30, cGMP TR-FRET; 0% at EC30 CNP, 100% saturating CNP; activation, % at 10 µM; hit rate 0.11% among 370,000; AID 1920062;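 active means activation at 10 µM reaching about 35% in either raw or pattern-adjusted values, limit read from the data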
aDG conf: confirmation of alpha dystroglycan glycosylation activators. shares compounds with aDG glyco act. activation, % at 10 µM (by protocol). hit rate 17% among 600. AID 651671. Pro5-aDG cells, alpha-DG glycosylation, IIH6 AlphaLISA; scaled to LARGE-overexpressing B10 cells as 100%;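 active means activation of at least 7% in one or more replicates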;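 further: cells exposed to compound for two days before detection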
Each line names hits and unclear results; the compound was inactive in the other large screens (follow-up assays come after a bar, where shown); ! = a repeat was not active.

Cc1ccc(S(=O)(=O)N2CCN(S(=O)(=O)c3ccccc3)C2)cc1	none
Cc1cc(C)n(-c2nc(SCCN3CCOCC3)c3c4c(sc3n2)CCCC4)n1	aDG glyco act 2.6 (no result: HSF1 inh, HSF-1 act) | aDG conf inactive
N=c1c(S(=O)(=O)c2ccccc2)cc2c(=O)n3ccccc3nc2n1C1CCCC1	none
COc1cccc(S(=O)(=O)NCc2ccc(C(=O)Nc3cccc(Cl)c3)cc2)c1	aDG glyco act 4.7 | aDG conf inactive
Cc1cc(C)n(-c2nc(NCCC(C)C)c3c4c(sc3n2)COC(C)(C)C4)n1	aDG glyco act 4.8 | aDG conf inactive
Cc1ccn2c(NC3CCCCC3)c(-c3cccc(SC4CCCCC4)c3)nc2c1	aDG glyco act 5.7! (no result: HSF1 inh, HSF-1 act) | aDG conf inactive
Cc1ccc(S(=O)(=O)N2CCOCC2)cc1C(=O)NC1CCCCC1	aDG glyco act 50.0 | aDG conf inactive
O=C(CS(=O)Cc1ccccc1Cl)Nc1ccccc1Cl (stereo unspecified)	none
CC(C)c1cc(Nc2cccc(O)c2)cc(C(C)C)c1O	none (no result: NPR1 activator, aDG glyco act, Dyrk1A ADPGlo, NPR2 activator)
COc1ccc(NC(=O)C(c2ccccc2)c2ccccc2)c(OC)c1	none
Cc1ccc(C)c(NC(=O)C(Sc2nncn2C)c2ccccc2)c1 (stereo unspecified)	none
COc1ccc(NC(=O)NC[C@@H]2CC[C@@H](Cc3ccc(-c4ccccc4)cc3)O2)cc1	aDG glyco act 6.4 (no result: HSF1 inh, HSF-1 act) | aDG conf inactive
O=C(O)C1C2CCC(O2)C1C(=O)Nc1ccc(F)cc1 (stereo unspecified)	none
Clc1ccc(SCc2cc(N3CCOCC3)nc(-c3ccccn3)n2)cc1	aDG glyco act 8.5 (no result: HSF1 inh, HSF-1 act) | aDG conf 4.0
CC(=O)Oc1ccc(N(C(C)=O)S(=O)(=O)c2ccc(C)cc2C)c2ccccc12	aDG glyco act 4.9 | aDG conf inactive
CSCC[C@H](NC(=O)Nc1ccc(C)cc1C)C(=O)O	none
CCC(C)N1C(=O)S/C(=C/c2ccc(N3CCOCC3)cc2C)C1=O (stereo unspecified)	none
O=C(Nc1cc(Cl)ccc1-n1cncn1)c1ccc([N+](=O)[O-])s1	aDG glyco act 11.8 (no result: NPR1 activator, NPR2 activator) | aDG conf 3.8
Cc1cc(NC2=CC(=O)C(=O)c3ccccc32)no1	aDG glyco act 13.8 (no result: HSF1 inh, HSF-1 act) | aDG conf 15.8
Cc1ccc(C(=O)c2ccc(CC(=O)O)n2C)cc1	none (no result: HSF1 inh, HSF-1 act)
CCN(CC)C(=O)Nc1ccc(Br)cc1	none (no result: Dyrk1A ADPGlo)
O=[N+]([O-])c1cccc(-c2nnc3n2CCCCC3)c1	none
Cn1ncc(Cl)c1C(=O)Nc1cccc(Cl)c1	none
O=C(C=NNc1ccccc1)c1ccccc1	none (no result: HSF1 inh, HSF-1 act)
O=C(Cc1ccccc1)NNC(=O)Nc1ccc(Cl)c(Cl)c1	none
Cc1ccc(S(=O)(=O)c2c(N)n(Cc3ccco3)c3nc4ccccc4nc23)cc1C	aDG glyco act 40, HSF-1 act 73 | aDG conf inactive
COc1ccc(C(=O)CCS(=O)(=O)c2ccc(F)cc2)cc1OC	none
CCOC(=O)C1=C(C)OC2(O)c3ccccc3C(=O)C12O (stereo unspecified)	none (no result: Dyrk1A ADPGlo)
C=CCNCC(=O)N1N=C(c2ccc3ccccc3c2)CC1c1ccc(OC)cc1 (stereo unspecified)	aDG glyco act 5.8 | aDG conf inactive
CCCCn1c(/N=C/c2ccc(N(C)C)cc2)nc2ccccc21	aDG glyco act 4.9 | aDG conf inactive
COc1cc(OC)cc(C(=O)N/N=C\c2ccoc2)c1	none (no result: Dyrk1A ADPGlo)
COc1ccc(S(=O)(=O)N(C(C)=O)c2ccc(OC(C)=O)c3ccccc23)cc1[N+](=O)[O-]	aDG glyco act 10.8 | aDG conf inactive
CCN(CC(O)CON=C1c2ccccc2-c2ccccc21)S(=O)(=O)c1ccc(C)cc1 (stereo unspecified)	none (no result: Dyrk1A ADPGlo)
CC(C)NC(=S)N/N=C1\CCCCC1C1CCCCC1 (stereo unspecified)	aDG glyco act 7.2 | aDG conf inactive
CCN(CC)C(=O)[C@H]1CC(CC(=O)NC(C)(C)C)C(=O)N2CCc3c([nH]c4ccc(OC)cc34)[C@]12C (stereo partly specified)	none (no result: HSF1 inh, HSF-1 act)
CCc1cccc(C)c1NC(=O)C1CCN(c2nn3c(=O)cc(C)nc3s2)CC1	none (no result: Dyrk1A ADPGlo)
COc1ccccc1CNc1ncnc2cc(OC)c(OC)cc12	none
O=C(Nc1ccc(OC(F)(F)F)cc1)c1ccc2nccnc2c1	aDG glyco act 5.5 | aDG conf inactive
Cc1cc(C)cc(NC(=O)C2CCCN(S(=O)(=O)c3c(C)noc3C)C2)c1 (stereo unspecified)	aDG glyco act 3.1 | aDG conf inactive
O=C(NCCS(=O)(=O)NCC1CCCO1)c1ccccc1 (stereo unspecified)	aDG glyco act 5.2 | aDG conf inactive
CCCc1ccc2oc(C(=O)NCCN3CCCC(C(N)=O)C3)c(C)c2c1 (stereo unspecified)	none
CN(C(=O)CSc1ncnc2ccccc12)C1CCS(=O)(=O)C1 (stereo unspecified)	aDG glyco act 4.5 (no result: HSF1 inh, HSF-1 act) | aDG conf inactive
C/C(=N/NC(=O)C(O)(c1ccccc1)c1ccccc1)c1ccc([N+](=O)[O-])o1	aDG glyco act 8.2 | aDG conf 3.7
Cc1cc2oc(C(=O)NCC(c3ccco3)N3CCCC3)c(C)c2cc1C (stereo unspecified)	none (no result: HSF1 inh, HSF-1 act, Dyrk1A ADPGlo)
C[C@@H]1CN([C@H](C)CO)C(=O)CCCn2nncc2CO[C@@H]1CN(C)C(=O)Nc1ccc(N2CCN(C)CC2)cc1	aDG glyco act 8.5 (no result: HSF1 inh, HSF-1 act, Dyrk1A ADPGlo) | aDG conf inactive
Cn1c(=O)nc2n(Cc3ccccc3)c3ccccc3cc-2c1=O	none (no result: HSF1 inh, HSF-1 act)
Cc1noc(/C=C/N(C)C)c1S(=O)(=O)N1CCC(C(=O)Nc2ccc(Cl)cc2)CC1	aDG glyco act 8.6 (no result: Dyrk1A ADPGlo) | aDG conf inactive
CC(C)C1N(C(=O)N(C)C)CCN1S(=O)(=O)c1ccccc1 (stereo unspecified)	none
CCCCN(C(=O)CCNC(=O)NC12CC3CC(CC(C3)C1)C2)c1c(N)n(CCC)c(=O)[nH]c1=O	aDG glyco act 5.1 | aDG conf inactive
COC(=O)c1sc(NC(=O)c2cc3c(s2)CCCC3)nc1C	none
Cc1ccc(S(=O)(=O)NNC(=O)c2csnn2)cc1	none
CC1CC1C(=O)Nc1nc(-c2ccccn2)cs1 (stereo unspecified)	aDG glyco act 5.1 | aDG conf inactive
Cc1ccc(C(=O)OCC(=O)Nc2ccc3[nH]c(=O)[nH]c3c2)cc1S(=O)(=O)N1CCOCC1	none
